Only some compounds are listed: those with a hit (about 3.2% of all), similar ones and a draw of the others.
ERK AVP block = blocks ERK signaling stimulated by vasopressin; Potency, µM (titrated, usually from 57.5 µM), for inactives: at the highest dose activity, negative = inhibition, usual class: inhibitors; hit rate 0.99% among 72,000; HEK293-V1b, vasopressin-stimulated pERK AlphaScreen; further: on the % scale 0 is the no-effect control and ±100 the full control effect; nearly all actives have a fitted effect of over 55% in size
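V1b-HEK293 cells; cpd 30 min 37C; 25 nM vasopressin 5 min; lyse 10 min; AlphaScreen beads 5 hr RT. Normalized to DMSO basal and 25 nM vasopressin; AC50 by Hill fit.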
CRE Fsk mod = modulators of forskolin-stimulated CRE signaling in CHO cells | hit rate 2.5% among 71,000 | AID 662 | CHO CRE-bla reporter (cAMP response element driving beta-lactamase), forskolin EC10, beta-lactamase ratio | Potency, µM (highest dose often 38.2 µM), inactives show at the highest dose activity change, negative = inhibition, hits mostly activators; active means well fitted activation curve with a large enough effect in the signal ratio, with a control signal flat, not every such curve was filed as active; inconclusive means small, poorly fitted or top-dose-only effect, or effect the other way, or a change in a side signal; the % refers to the signal ratio; further: % of control where 0% means no effect
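qHTS titration format; CRE-bla CHO reporter; stimulus EC10 NKH 477, a water-soluble forskolin. Read: CCF4 460/530 nm ratio. Potency expressed as AC50 for activators or inhibitors.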
15-hLO-2 inh = 15-hLO-2 (ALOX15B) enzyme inhibition. O15296. purified 15hLO-2, xylenol orange hydroperoxide absorbance. Potency, µM (series often up to 57.1 µM), without a hit: at the highest dose activity change, negative = inhibition, hits mostly inhibitors. hit rate 0.56% among 110,000; further: on the % scale 0 is the no-effect control and ±100 the full control effect; nearly all actives have a fitted effect of over 60% in size
Target sequence (O15296 whole entry, looked up): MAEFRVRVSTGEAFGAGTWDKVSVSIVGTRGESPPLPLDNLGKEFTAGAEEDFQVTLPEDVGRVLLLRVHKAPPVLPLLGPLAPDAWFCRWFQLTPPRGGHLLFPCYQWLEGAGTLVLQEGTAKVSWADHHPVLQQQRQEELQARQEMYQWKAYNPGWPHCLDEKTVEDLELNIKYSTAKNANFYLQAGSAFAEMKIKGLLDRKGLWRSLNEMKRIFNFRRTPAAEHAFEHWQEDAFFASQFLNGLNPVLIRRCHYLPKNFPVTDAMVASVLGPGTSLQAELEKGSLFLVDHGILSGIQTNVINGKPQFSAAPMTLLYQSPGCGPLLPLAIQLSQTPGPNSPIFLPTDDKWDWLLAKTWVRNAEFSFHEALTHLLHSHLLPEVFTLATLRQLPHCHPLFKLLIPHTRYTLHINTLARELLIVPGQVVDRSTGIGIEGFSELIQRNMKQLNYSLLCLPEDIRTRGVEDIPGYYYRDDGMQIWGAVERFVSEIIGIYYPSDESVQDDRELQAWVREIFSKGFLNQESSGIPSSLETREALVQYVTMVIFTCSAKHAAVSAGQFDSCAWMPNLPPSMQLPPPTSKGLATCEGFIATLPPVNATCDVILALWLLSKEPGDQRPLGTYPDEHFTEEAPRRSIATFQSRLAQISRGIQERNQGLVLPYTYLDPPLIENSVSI
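Screening format was qHTS against 50 nM purified 15hLO-2 in Hepes pH 7.5 with detergent. Activity follows hydroperoxide formation from 45 uM arachidonic acid, measured as 573:405 nm absorbance ratio of the ferric-xylenol orange complex.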
ALOX15 inhib = blocks human 15-lipoxygenase activity | P16050 | AID 887 | Potency, µM (top dose mostly 57.1 µM), for the others: top-dose activity change, negative = inhibition, usual class: inhibitors | purified 15hLO-1, xylenol orange hydroperoxide absorbance | hit rate 1.4% among 74,000; further: on the % scale 0 is the no-effect control and ±100 the full control effect; nearly all actives have a fitted effect of over 55% in size
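40 nM 15hLO-1 + cpd, 15 min RT; start w/ 50 uM AA (final), 6 min RT; stop/detect w/ 200 uM XO + 300 uM Fe(II) in 50 mM H2SO4, 30 min; A573/A405. Buffer 25 mM Hepes pH 7.5, 0.01% Triton X-100. No-enzyme wells as negative control.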
* hit, by the source's call; ? = inconclusive; nt = no result shown; ! = not confirmed by another sample; [ ] = remark or other dose. Unless noted, the call rests on the fitted dose curve; in most records, active means well fitted inhibition curve with a large enough effect; inconclusive means small, poorly fitted or top-dose-only effect; inactive means no such curve, though single readings can be large or run the other way. Potency means the concentration at half of the fitted maximal effect.

SMILES	ERK AVP block	CRE Fsk mod	15-hLO-2 inh	ALOX15 inhib
C=C(C)CSC1=C(C#N)C(c2ccccc2Cl)CC(=O)N1 (configuration not stated)	20µM*	-8%	-22%	16µM*
CCOc1ccc(CCNc2cc(C)nc3ncnn23)cc1OCC	25µM*	?	nt	-8%
CC[C@](N)(C(=O)O)C(C)C	4%[11.5 µM]	6%[7.6 µM]	-3%[11.4 µM]	4%[11.4 µM]
Nc1ccc(-c2nc3ccc(-c4nc5ccccc5o4)cc3[nH]2)cc1	16%	13µM*	-11%	-3%
O=C(Nc1ccc2oc(-c3ccccc3F)nc2c1)c1cncc(Br)c1	-6%	0.5µM*	1%	-6%
Cc1ccc(OCCN2CCN(C(=O)CCC(=O)Nc3nnc(C(C)C)s3)CC2)cc1	1%	-7%	11%	3%
Cc1nc(SCC(=O)c2ccc(Cl)s2)c2oc3ccccc3c2n1	nt	nt	2%	nt
Oc1ccccc1CNc1nc2ccccc2n1CCN1CCCCC1	-8%	-18%	5%	13µM*
O=c1c(CCc2ccccc2)nc2cnc(Oc3ccccc3)nc2n1C[C@H]1CCCO1	53%	13µM*	15%	-23%
COc1cccc(-c2cc(NCc3cccs3)ncn2)c1	25µM*	?	11%	0%
COc1ccccc1N1CCN(S(=O)(=O)c2cccc3nsnc23)CC1	-25%	-8%	-2%	4%
CCCOc1ccccc1-c1nc2n[nH]nc2c(=O)[nH]1	-17%	?	0%	16µM*!
O=C(O)c1cc(O)c2c(c1)[C@H]([C@H]1c3cc(C(=O)O)cc(O)c3C(=O)c3c(O[C@@H]4OC(CO)C(O)C(O)C4O)cccc31)c1cccc(O[C@@H]3OC(CO)C(O)C(O)C3O)c1C2=O (some centres not stated)	?	nt	10µM*	13µM*
O=C(Nc1ccc(N2CCOCC2)cc1)c1ccc2nc(-c3ccco3)c(-c3ccco3)nc2c1	?	4%	-24%	-23%
Oc1ccc(N=Cc2ccc(-c3cccs3)s2)cc1	-17%	?	?	4µM*
COc1ccc(-c2nc3cnc(N4CCN(C)CC4)nc3n(CCc3ccccc3)c2=O)cc1	26%	?	-6%	-4%
COc1cccc([C@@H]2Oc3ccc(OC)cc3/C(=N/O[C@@H](C)c3cc(-c4c(C)cc(C)cc4C)no3)[C@@H]2O)c1	12%[11.5 µM]	nt	nt	-4%[11.4 µM]
COc1ccc(CNc2nc3nc(C)c(Cl)c(C)n3n2)cc1OC	-8%	13µM*	nt	10%
CCOc1ccc(CCNC(=O)CCc2c(C)nc3ncnn3c2C)cc1OCC	nt	nt	-4%	nt
Cc1cccc(CNc2ccnc(-c3ccc(N(C)C)cc3)n2)c1	?	?	39%	-6%
CN1CCc2c(sc3c2C(=O)NC(c2cn(Cc4ccccc4)c4ccccc24)N3)C1 (configuration not stated)	13µM*	?	66%	3.2µM*
Cc1ccc2nc(NC(=O)C3CCN(S(=O)(=O)c4cccs4)CC3)sc2c1	25µM*	?	5%	-13%
C=CCn1c(SCC(=O)NC2CCS(=O)(=O)C2)nc2scc(C3CC3)c2c1=O (configuration not stated)	-21%	?	-12%	-11%
CCn1c2ccccc2c2nc3cc(S(=O)(=O)N4CCOCC4)ccc3nc21	18%	2µM*	-24%	?
Cc1c(N2C(=O)c3ccc4c5c(ccc(c35)C2=O)CC4)c(=O)n(-c2ccccc2)n1C	-24%	3%	?	25µM*
SMILES	ERK AVP block	CRE Fsk mod	15-hLO-2 inh	ALOX15 inhib
CS(=O)(=O)N1CCCC(C(=O)NCc2ccc(F)cc2Cl)C1 (configuration not stated)	-28%	10µM*	1%	-4%
CCN(C)c1ccc(/C=N\n2nnnc2N)cc1	-26%	7.9µM*	2%	-5%
COc1ccccc1CN1CCCC2(CCN(S(=O)(=O)c3ccccc3)CC2)C1	1%	-1%	12%	2%
Cc1cc(C)n(-c2nc3ccccc3c3nc(C)nn23)n1	nt	10µM*	0%	-4%
COc1cccc2cc(C(=O)C3=C(O)C(=O)N(Cc4ccco4)C3c3cccnc3)oc12 (configuration not stated)	6%	-7%	-4%	8%
COc1ccc(Cn2nnnc2C(c2cccs2)N2CCN(c3ccccc3)CC2)cc1 (configuration not stated)	5%	?	0%	3%
OC[C@@H]1CCC[C@H](n2cnc3c(=S)nc[nH]c32)O1	-7%[11.5 µM]	16%[7.6 µM]	1%[11.4 µM]	-2%[11.4 µM]
CC(C)(C)c1ccc(S(=O)(=O)/C=C\C#N)cc1	32µM*	?	-1%	-8%
Nc1nnnn1/N=C/c1ccc(O)cc1	nt	nt	-1%	nt
